# The list is not random: actives were taken first. Their share in the collection is about 12%.
# L3MBTL1 inh = L3MBTL1 (human) inhibition. Potency, µM (doses to about 57.1 µM), most hits filed as inhibitors. AlphaScreen L3MBTL1–H3K9me1 peptide binding. 0.66% of 230,000 active. AID 485360. Q9Y468; also: nearly all actives have a fitted effect of over 60% in size
#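 Read-out is AlphaScreen signal from streptavidin donor and nickel chelate acceptor beads (10 ug/mL final each) bridging L3MBTL1 (50 nM) and biotinylated K9-monomethylated H3(1-15) peptide (75 nM), after 30 min compound exposure at room temperature.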
# G9a block = G9a (human) methyltransferase inhibition | Q96KQ7 | G9a H3K9 monomethylation, AlphaScreen, 2 h | Potency, µM (doses to about 102 µM), actives largely listed as inhibitors | 8.8% of 350,000 active; also: nearly all actives have a fitted effect of over 75% in size
#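 G9a (20 nM) was preincubated 15 min with compound, then reacted 2 h at room temperature with 500 nM biotin-H3K9 peptide and 20 µM SAM. Monomethyl-H3K9 detected by AlphaScreen using anti-H3K9me1 antibody.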
# BAZ2B block = inhibitors of human BAZ2B bromodomain | Q9UIF8 | AlphaScreen BAZ2B-H3K14Ac peptide displacement | Potency, µM (doses to about 114 µM), usual class: inhibitors | 4.4% of 360,000 active | AID 504333; also: nearly all actives have a fitted effect of over 60% in size
#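 BAZ2B 50 nM plus b-H3(5-23)K14Ac 50 nM, PBS pH 7.4/0.01% Tween-20, 30 min RT; compound added (max 110 uM), 30 min RT; streptavidin donor/Ni-chelate acceptor beads 10 ug/mL final, 20 min dark; AlphaScreen read.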
# HP1b chromo inh = HP1-beta chromodomain-methylated histone interaction inhibition | Potency, µM (doses to about 114 µM), most hits filed as inhibitors | AID 540317 | 0.56% of 390,000 active | AlphaScreen HP1-beta / biotin-H3K9me3 peptide binding; also: nearly all actives have a fitted effect of over 70% in size
#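 AlphaScreen: HP1-beta (50 nM) preformed 30 min with biotin-H3(1-18)K9me3 peptide (50 nM) in PBS pH 7.4, 0.01% Tween-20. Compound added for 30 min at RT, then streptavidin donor/nickel chelate acceptor beads (10 ug/mL) for 30 min.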
# JMJD2A Tudor inh = inhibitors of human JMJD2A Tudor domain; Potency, µM (titrated, usually from 114 µM), hits mostly inhibitors; AlphaScreen JMJD2A-Tudor / H3K4me3 peptide binding; AID 504339; 4.4% of 390,000 active; also: nearly all actives have a fitted effect of over 50% in size
# Sfp PPTase inh = inhibitors of Bacillus subtilis Sfp phosphopantetheinyl transferase; Q9F4F7; Biochemical Sfp PPTase activity, qHTS; Potency, µM, usual class: inhibitors; 3.5% of 310,000 active; AID 1490;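 also: the enzyme is Sfp with the accession as filed and its product quenches rhodamine fluorescence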
#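 Reaction rates are the 30-min fluorescence difference (ex 525, em 598 nm) in wells containing 15 nM Sfp, 5 uM rhodamine-CoA and 12.5 uM BHQ-2-YbbR at pH 7.6 with 10 mM MgCl2.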
# A number is an active result; n = inactive; u = inconclusive; x = no result given; [ ] = remark or other dose. Calls follow the shape of the dose curve; as a rule, active = well fitted curve in the direction sought with a large enough effect; inconclusive = small, poorly fitted or top-dose-only effect, or another doubt; inactive = no such curve, though single readings can be large; an effect the other way counts as inactive or inconclusive.
SMILES,L3MBTL1 inh,G9a block,BAZ2B block,HP1b chromo inh,JMJD2A Tudor inh,Sfp PPTase inh
Oc1ccc(Cl)cc1C1=NNC(c2cccs2)C1 (stereo not drawn),n,50µM,n,n,n[11.4 µM],n
Cc1ccc(NC(C)c2cc(Cl)ccc2O)cc1 (stereo not drawn),x,n,50µM,n,u,n
CCOc1ccccc1NC(=O)C(NCCN(C)C)c1ccccc1 (stereo not drawn),n,10µM,50µM,n,22µM,79µM
CCN(c1cccc(C)c1)S(=O)(=O)c1nnc(NC(=O)c2cccs2)s1,x,3.2µM,3.5µM,u,u,x
Cc1c(C(=O)O)sc2ncnc(N3CCCCC3C)c12 (stereo not drawn),n[11.4 µM],n[12.7 µM],n,n,n,n
CCC(C(=O)NCCc1ccc(OC)c(OC)c1)n1nc(C)c2sc3ccccc3c2c1=O (stereo not drawn),x,n,n,n,n,x
COc1ccc(Nc2ccc(C(F)(F)F)cc2[N+](=O)[O-])cn1,x,u,39.8µM,u,56.2µM,n
CCN(CC)C(=O)Cn1c(=O)n(Cc2ccc(C(=O)NCc3ccccc3Cl)cc2)c(=O)c2ccccc21,x,n,n,n,n,x
COc1cccc(-c2nccc(NC3CCNCC3)n2)c1,x,x,x,x,x,n
CCC(=O)NC(=S)NNC(=O)c1ccccc1[N+](=O)[O-],n,3.16µM,u,n,n,10µM
CO/N=C(\C(=O)N[C@@H]1C(=O)N2C(C(=O)O)=C(COC(C)=O)CS[C@H]12)c1csc(N)n1,x,11µM,x,x,x,u
CCOC(=O)c1ccc(NC(=O)CN2C(=O)c3cccnc3Sc3ccccc32)cc1,x,n,n,n,n,x
NS(=O)(=O)c1ccc(NNC(=O)c2cccs2)cc1,x,10µM,n,n,n,u
CC1(CCc2ccccc2)NC(=S)N(c2ccccc2)N1 (stereo not drawn),n,10µM,50µM,n,u,45µM
CSc1cccc(Nc2nc3c(S(=O)(=O)c4ccccc4)nnn3c3ccc(Cl)cc23)c1,x,n,n,n,n,x
CN(C)CC(=O)N1CCc2ccccc2C1,x,u,50µM,n,11µM,n
O=C(OCCNC(=O)c1cc2ccccc2oc1=O)c1cccnc1,n,u,n,n,n,n
COc1ccc(N2CCN(C(=O)COC(=O)c3oc4ccccc4c3C)CC2)cc1,n,u,u,n,u,x
COc1ccc(OC)c(NC(=O)c2c(NCc3cccs3)sc3c2CCCC3)c1,x,u,35µM,n,40µM,x
CCOc1ccccc1NC(=O)c1csc(C)c1C,x,35.5µM,n,n,n,n
O=C(COc1ncnc2ccc(Br)cc12)N1CCOCC1,x,1.12µM,n,n,n,n
CC1=CC(=Nc2c(C)n(C)n(-c3ccccc3)c2=O)C=C(C)C1=O,n,40µM,n,u,n,79µM
COC(=O)c1sccc1NC(=S)N1CCCCC1,x,n[12.7 µM],n,n,n,n
Cc1cccc(N=C2NN=C(c3ccc4c(c3)OCCO4)CS2)c1,n,n[12.7 µM],n,n,n,n
O=c1c(CCc2ccccc2)nc2cnc(N3CCOCC3)nc2n1C[C@H]1CCCO1,x,n[12.7 µM],x,x,x,n
SMILES,L3MBTL1 inh,G9a block,BAZ2B block,HP1b chromo inh,JMJD2A Tudor inh,Sfp PPTase inh
O=C1CN(c2nc(-c3ccccc3)c3cc(Cl)ccc3n2)c2ccccc2N1,n,50µM,n,n,n,n
c1ccc(-c2cccc(N3CC[C@@]4(CCCNC4)C3)c2)cc1,x,n[12.7 µM],x,x,x,n
O=C(CSc1nccn1Cc1ccco1)Nc1ccc(OC(F)(F)F)cc1,x,n,u,n,u,x
COc1ccccc1N1N=C(c2ccc([N+](=O)[O-])cc2)CC1c1ccccc1 (stereo not drawn),n[2.29 µM],n[0.501 µM],11µM,u,32µM,n
C=Cc1ccc(Cn2c(C(=O)O)c(CNCc3ccccc3)c3ccc(C)cc32)cc1,x,u,50µM,n,u,x
Cc1cc(NC(=O)COc2ccccc2C)ccc1NC(=O)c1cccs1,x,79.4µM,n,n,n,n
COc1ccc(NC(=O)C2CC(=O)n3ncnc3N2)cc1 (stereo not drawn),n,n,n,n,n,n
COCC(C)n1c(C)cc(C(=O)COC(=O)c2cccn2C)c1C (stereo not drawn),n,x,x,n,n,x
O=C(c1cc(-c2ccc(Br)cc2)on1)N1CCOCC1,x,n,n,n,n,n
